Inconclusive results are not listed. Active and inactive are the calls of the source. Calls follow the shape of the dose curve; as a rule, active = well fitted curve in the direction sought with a large enough effect; inconclusive = small, poorly fitted or top-dose-only effect, or another doubt; inactive = no such curve, though single readings can be large; an effect the other way counts as inactive or inconclusive.
Experiments:
[1] = MultiTox-Fluor Cytotoxicity Assay - LYMP1-001 - Dead Cells (AID 946);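 also: cells exposed to compound for 16 h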
Summary of the method: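 AC50 from Hill fit of concentration-response; data normalized to DMSO (basal) and 15 uM tetraoctylammonium bromide (100%). LYMP1-001 lymphoblastoid cells, 2500/well, 16 hr compound at 37 C; dead-cell protease fluorescence, Ex/Em 485/520.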

[2] = MultiTox-Fluor Cytotoxicity Assay - LYMP1-001 - Live Cells (AID 947)
[3] = Cell Viability - LYMP1-002 - Assay at 16 hr (AID 948)
Summary of the method: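 Acute cytotoxicity is scored as a concentration-dependent fall in intracellular ATP in a human lymphoblastoid line (LYMP1-002) after 16 hr compound exposure at 37 C, measured by luciferase luminescence.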

[4] = MultiTox-Fluor Cytotoxicity Assay - LYMP1-002 - Live Cells (AID 955);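 also: cells exposed to compound for 16 hours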
Summary of the method: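 Human lymphoblastoid LYMP1-002 cells, 2500/well, treated 16 h at 37 C in complete medium. Live-cell protease activity via GF-AFC fluorescence (Ex/Em 405/510) after 60 min reagent incubation; AC50 from Hill fits.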

[5] = MultiTox-Fluor Cytotoxicity Assay - LYMP1-002 - Dead Cells (AID 960);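 also: cells exposed to compound for 16 h at 37 °C; nearly all actives have a fitted effect of over 60% in size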
Summary of the method: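 Human lymphoblastoid LYMP1-002 cells, 2500/well, treated 16 h at 37 C; dead-cell protease cleavage of bis-AAF-R110 read by fluorescence (485/520); normalized to DMSO and 15 uM tetraoctylammonium bromide; AC50 from Hill fit.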

[6] = MultiTox-Fluor Cytotoxicity Assay - LYMP1-003 - Dead Cells (AID 961);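 also: cells exposed to compound for 16 h at 37 °C; nearly all actives have a fitted effect of over 70% in size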
Summary of the method: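 Human lymphoblastoid LYMP1-003 cells (2500/well) were treated with compounds for 16 hr at 37 C in complete medium. Dead-cell protease release was read by bis-AAF-R110 fluorescence (Ex/Em 485/520). AC50 came from Hill fits, normalized to DMSO and 15 uM tetraoctylammonium bromide.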

[7] = MultiTox-Fluor Cytotoxicity Assay - LYMP1-003 - Live Cells (AID 962);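 also: cells exposed to compound for 16 hours at 37 °C; cytotoxic hits lower the live-cell protease signal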
Summary of the method: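 LYMP1-003 lymphoblastoid cells, 2500/well in complete medium, treated 16 h at 37 C; live-cell protease cleavage of GF-AFC read by fluorescence (Ex/Em 405/510) after 60 min reagent; AC50 from Hill fits of concentration-response.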

[8] = Cell Viability - LYMP1-003 - Assay at 24 hr (AID 963)
Summary of the method: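 Human lymphoblastoid LYMP1-003 cells, 2500/well, treated 24 h at 37 C in complete medium. Viability read as intracellular ATP by CellTiter-Glo luminescence after 30 min at room temperature; AC50 from Hill-equation fits of qHTS concentration-response.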

[9] = Cell Viability - LYMP1-003 - Assay at 40 hr (AID 964); also: series mostly up to about 92 µM; nearly all actives have a fitted effect of over 60% in size
Summary of the method: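 LYMP1-003 human lymphoblastoid cells, 2500/well, preincubated 5 h at 37 C, then treated with compound for 40 h at 37 C. Intracellular ATP read by CellTiter-Glo luminescence after 30 min at room temperature; AC50 from Hill-equation fits.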

[10] = Cell Viability - LYMP2-003 (AID 965);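 also: cells exposed to compounds for 24 h before reading; nearly all actives have a fitted effect of over 50% in size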
Summary of the method: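 Acute cytotoxicity is scored as a concentration-dependent drop in intracellular ATP, measured by luciferase luminescence in human lymphoblastoid cells treated for 24 hours at 37 C. AC50 values derive from Hill-equation modelling.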

Measured: Potency

Nc1cccc(S(=O)(=O)O)c1
inactive: all assays above

O=C(O)c1ccc(CO)o1
inactive: all assays above

c1ccc2c(c1)Oc1ccccc1S2
inactive: all assays above

COc1ccc(OC)cc1
inactive: all assays above

NS(=O)(=O)O
inactive: all assays above

Cc1cccc(C(=O)O)c1
inactive: all assays above

O=C(O[C@@H](C(=O)O)[C@@H](OC(=O)c1ccccc1)C(=O)O)c1ccccc1
inactive: all assays above

C1COC1
inactive: all assays above

Nc1ccc(Cl)cc1[N+](=O)[O-]
inactive: all assays above

Cc1ccccc1C(=O)O
inactive: all assays above

CCN(C(=O)N(CC)c1ccccc1)c1ccccc1
inactive: all assays above

C=C(C)C1CC=C(C)C(OC(C)=O)C1 (stereo not given)
inactive: all assays above

O=C(O)c1cccc([N+](=O)[O-])c1
inactive: all assays above

CC(C)(O)C(=O)O
inactive: all assays above

CC(C)(C)OCC1CO1 (stereo not given)
inactive: all assays above

O=C(O)CCSSCCC(=O)O
inactive: all assays above

Cc1ccc2ccccc2c1[N+](=O)[O-]
inactive: all assays above

O=[N+]([O-])c1ccc(CCO)cc1
inactive: all assays above

CCCCC=O
inactive: all assays above

C=CCn1c(=O)n(CC=C)c(=O)n(CC=C)c1=O
inactive: all assays above

COC(=O)CC#N
inactive: all assays above

CCN(CC)c1cccc(O)c1
inactive: all assays above

NC=O
inactive: all assays above

COC(=O)CCCC(=O)OC
inactive: all assays above

CC(C)(c1cc(Br)c(OCC(Br)CBr)c(Br)c1)c1cc(Br)c(OCC(Br)CBr)c(Br)c1 (stereo not given)
inactive: all assays above

CC(CCl)OC(C)CCl (stereo not given)
inactive: all assays above

CCc1ccccc1
inactive: all assays above

Oc1cccc(Nc2ccccc2)c1
inactive: all assays above

CCCOCC(C)O (stereo not given)
inactive: all assays above

CCCCCCCCCCCCC1CO1 (stereo not given)
inactive: all assays above

Cc1c(N)cccc1[N+](=O)[O-]
inactive: all assays above

COCCOC(=O)c1ccccc1C(=O)OCCOC
inactive: all assays above

Cc1cscn1
inactive: all assays above

Nc1nc2ccccc2[nH]1
inactive: all assays above

Cc1cccc2sc(N)nc12
inactive: all assays above

O=C(O)c1cc(Cl)cc(Cl)c1
inactive: all assays above

N#Cc1ccccc1
inactive: all assays above

Oc1c(Cl)ccc(Cl)c1Cl
inactive: all assays above

CCOc1cc(OCC)c(C(C)=O)cc1OCC
not listed: [5]
inactive: all other assays above

CCOc1ccccc1N
inactive: all assays above

OC/C(Br)=C(\Br)CO
not listed: [5]
inactive: all other assays above

C=CCCC
inactive: all assays above

O=c1[nH][nH]c(=O)c2cc([N+](=O)[O-])ccc12
not listed: [5]
inactive: all other assays above

C=C(C)C(=O)OC
inactive: all assays above

O=P(O)(OCc1ccccc1)OCc1ccccc1
not listed: [5]
inactive: all other assays above

FB(F)F
not listed: [5]
inactive: all other assays above

CCC1CO1 (stereo not given)
not listed: [5]
inactive: all other assays above

C=Cc1ccc(C=C)cc1
not listed: [5] | [10]
inactive: all other assays above

CCC(C)=O
inactive: all assays above

c1ccc(Oc2ccccc2)cc1
not listed: [5] | [10]
inactive: all other assays above

CSCCC=O
inactive: all assays above

CCOc1cccc(N)c1
inactive: all assays above

CC#N
inactive: all assays above

CCC(C)(C)OC
inactive: all assays above

Cc1ccc2nc(-c3ccc(N)cc3)sc2c1S(=O)(=O)O
inactive: all assays above
